Tau fibril FP: inhibitors of human tau fibril formation; Potency, µM (doses to about 57.7 µM), inactives show at the top dose activity, negative = inhibition, actives largely listed as inhibitors; actives 0.39% (n = 280,000); K18 P301L tau heparin fibrillization, Alexa594 FP, 6 h; AID 1468; also: potency is read from the fitted curve at half-maximal effect; nearly all actives have a fitted effect of over 55% in size
Target sequence (P10636 561-689 P618L limits assumed): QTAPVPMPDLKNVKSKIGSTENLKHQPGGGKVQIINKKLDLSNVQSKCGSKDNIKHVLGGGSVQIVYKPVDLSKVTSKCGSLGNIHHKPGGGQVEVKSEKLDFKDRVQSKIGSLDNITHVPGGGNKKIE
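Compound effects on tau fibrillization are measured by Alexa 594 fluorescence polarization (ex 555, em 632 nm). K18 P301L tau is used at 15 uM with 0.24 uM labeled tracer, and 20 uM heparin induces aggregation over 6 hr at 37 C.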
Coupling enz: counter-screen for Giardia aldolase inhibitors: coupling enzyme system; activity change, negative = inhibition, % at 58.2 µM, hits read low; coupling enzyme system counterscreen, AmpLite Red fluorescence; actives 0.67% (n = 290,000); in the data active = activity change below about -30%
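Activity here indicates interference with the coupling reaction, not aldolase inhibition. Compounds at 57.5 uM final met coupling enzymes for 10 min at RT; substrate and AmpLite Red detection followed, with a 525/598 nm fluorescence read after 20 min.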
Tau ThT inhib: tau fibrillization inhibition (ThT binding); P10636; AID 1460; recombinant tau K18 P301L, heparin-induced fibrillization, ThT fluorescence; Potency, µM (titrated, usually from 57.4 µM), inactives show top-dose activity, negative = inhibition, most hits filed as inhibitors; actives 2.1% (n = 270,000); also: potency is read from the fitted curve at half-maximal effect; nearly all actives have a fitted effect of over 55% in size
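Heparin-induced (20 uM) aggregation of recombinant human K18 P301L tau, 15 uM unlabeled with 0.24 uM labeled, pH 7 acetate buffer, 6 hr at 37 C with compound. Fibrils quantified by 30 uM ThT fluorescence after 1 hr ambient incubation.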
JMJD2E inh: inhibitors of human JMJD2E histone demethylase | B2RXH2 | JMJD2E catalytic domain, FDH-coupled NADH fluorescence (FDH is formaldehyde dehydrogenase) | Potency, µM (doses to about 57.1 µM), inactives show at the highest dose activity change, negative = inhibition, actives largely listed as inhibitors | actives 1.6% (n = 230,000) | AID 2147; active = well fitted inhibition curve with a large enough effect, not every such curve was filed as active; inconclusive = small, poorly fitted or top-dose-only effect, or another doubt; inactive = no such curve, though single readings can be large or run the other way;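 also: potency is read from the fitted curve at half-maximal effect; 0% = wells with enzyme and -100% = buffer wells without enzyme; nearly all actives have a fitted effect of over 50% in size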
Target sequence (B2RXH2 1-337 limits assumed): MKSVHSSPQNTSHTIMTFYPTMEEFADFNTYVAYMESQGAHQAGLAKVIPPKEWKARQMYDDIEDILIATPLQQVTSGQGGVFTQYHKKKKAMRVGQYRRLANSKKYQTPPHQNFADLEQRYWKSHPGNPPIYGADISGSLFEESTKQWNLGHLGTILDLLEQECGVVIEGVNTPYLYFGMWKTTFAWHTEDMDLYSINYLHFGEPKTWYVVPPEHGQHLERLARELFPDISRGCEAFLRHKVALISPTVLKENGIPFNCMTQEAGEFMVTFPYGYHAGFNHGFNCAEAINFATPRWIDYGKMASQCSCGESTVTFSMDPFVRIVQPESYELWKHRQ
Sfp inh: inhibitors of Bacillus subtilis Sfp phosphopantetheinyl transferase. Biochemical Sfp PPTase activity, qHTS. actives 3.5% (n = 310,000). Potency, µM, inactives show largest response in the series, negative = inhibition, usual class: inhibitors. AID 1490;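 also: the enzyme is Sfp with the accession as filed and its product quenches rhodamine fluorescence; potency is read from the fitted curve at half-maximal effect; 0% = enzyme reaction without inhibitor and -100% = no enzyme wells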
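With Hepes-Na pH 7.6 buffer containing 10 mM MgCl2, Sfp (15 nM) modified BHQ-2-YbbR (12.5 uM) using rhodamine-CoA (5 uM). Two reads 30 minutes apart at 525/598 nm yielded each well's rate.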
Tau fluor cs: counter-screen for tau fibril formation inhibitors; actives 0.93% (n = 280,000); tau K18 P301L Alexa594 fluorescence, heparin fibrillization; Potency, µM (top dose mostly 57.7 µM), for the others: at the top dose activity change, negative = decrease; also: potency is read from the fitted curve at half-maximal effect; nearly all actives have a fitted effect of over 55% in size
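Human tau K18 P301L (15 uM unlabeled, 0.24 uM Alexa 594-labeled) in 100 mM sodium acetate pH 7 with 20 uM heparin, 6 hr at 37 C. ThT 30 uM added, 1 hr ambient; Alexa 594 FP and total fluorescence read at 555/632 nm.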
Numbers without * were called inactive; ? = inconclusive; / = not tested or not shown; [ ] = another dose, or the depositor's remark. Sampled rows, rich in hits. Any-hit rate of the full collection: about 5.3%. Unless noted, calls follow the shape of the dose curve; as a rule, active = well fitted curve in the direction sought with a large enough effect; inconclusive = small, poorly fitted or top-dose-only effect, or another doubt; inactive = no such curve, though single readings can be large; an effect the other way counts as inactive or inconclusive. Unless noted, % is scaled to controls: 0 for no effect and ±100 for the full control effect.

SMILES	Tau fibril FP	Coupling enz	Tau ThT inhib	JMJD2E inh	Sfp inh	Tau fluor cs
O=S(=O)(Nc1nc2ccccc2nc1Nc1ccc2c(c1)OCCO2)c1cccs1	15%	4	13µM*	22µM*	-2%	?
CCc1ccc(-n2nc3ccc(NC(=O)COc4ccc(OC)cc4)cc3n2)cc1	-4%	/	?	/	/	-7%
O=C(O)c1ccccc1SC1CC(=O)N(c2ccc3c(c2)OCO3)C1=O (centres undefined)	1%	1	?	-4%	50µM*	-3%
Cc1cccc(/C=C2/Sc3ccc(C(=O)NCCCN4CCOCC4)cc3NC2=O)c1	/	-1	/	/	50µM*	/
COc1ccc2c(=O)c3c(=O)n(Cc4ccco4)c(-c4cc(OC)c(OC)c(OC)c4)nc3oc2c1	-8%	-1	?	-19%	?	-11%
Cc1cccc(OCCNc2cc(N3CCOCC3)ccc2[N+](=O)[O-])c1	-3%	-2	7.9µM*	3%	13%	?
Cc1ccc(Nc2c(-c3ccc(N(C)C)cc3)nc3ccccn23)cc1	?	/	-13%	/	/	-26%
O=C1CCCC(=O)N1c1ccc(N2CCN(c3ccc([N+](=O)[O-])cc3)CC2)c([N+](=O)[O-])c1	0%	0	4µM*	2%	0%	-20%
C/C1=C\[C@@H](O)C(C(C)C)C(OC(=O)c2ccc(O)cc2)C/C(C)=C/CC1 (some centres undefined)	/	1	/	/	8%	/
CCc1ccc2c(c1)c(=O)c(C(=O)c1ccccc1)cn2CC(=O)Nc1ccc(C)c(Cl)c1	-21%	/	?	/	/	-15%
CC(C)c1ccc(NC(=O)C2CCCN(S(=O)(=O)c3cccc4cccnc34)C2)cc1 (centres undefined)	?	/	2%	/	/	-15%
CC[C@H](C)[C@H](NC(=O)[C@H](Cc1ccc(O)cc1)NC(=O)[C@H](Cc1cnc[nH]1)NC(=O)[C@H](CCCNC(=N)N)NC(=O)[C@H](CC(C)C)NC(=O)[C@H](C)NC(=O)[C@H](CO)NC(=O)[C@H](Cc1ccc(O)cc1)NC(=O)[C@H](Cc1ccc(O)cc1)NC(=O)[C@H](CCCNC(=N)N)NC(=O)[C@H](C)NC(=O)[C@H](CCSC)NC(=O)[C@H](CC(=O)O)NC(=O)[C@H](CCC(=O)O)NC(=O)[C@H](C)NC(=O)[C@@H]1CCCN1)C(=O)N[C@@H](CC(N)=O)C(=O)N[C@@H](CC(C)C)C(=O)N[C@H](C(=O)N[C@H](C(=O)N[C@@H](CCCNC(=N)N)C(=O)N[C@@H](CCC(N)=O)C(=O)N[C@@H](CCCNC(=N)N)C(=O)N[C@@H](Cc1ccc(O)cc1)C(N)=O)[C@@H](C)O)[C@@H](C)CC	/	0	/	/	?	/
Cn1c(=O)c2[nH]c(N=Nc3ccc(N)cc3N)nc2n(C)c1=O	-9%	-8	14µM*	?	?	?
COc1ccc(CCNC(=O)c2ccc(S(=O)(=O)N(C)c3ccccc3)cc2)cc1OC	/	-3	/	/	10%	/
CCCCc1cc(=O)oc2cc(C)c3c(C)coc3c12	-2%	/	?	/	/	-13%
CC1(C)CC(=O)C2=C(C1)Nc1ccccc1NC2	6%	-21	4%	1%	10%	2%
Cn1c2ccccc2c(=O)c2c(=O)n(Cc3ccco3)c(-c3ccc(Cl)cc3Cl)nc21	-6%	6	?	?	8.9µM*	-1%
c1ccc(-c2n[nH]c(-c3ccccn3)n2)nc1	7%	2	3%	8%	20µM*	13%
CCOC(=O)c1cc2c(=O)n3ccccc3nc2n(Cc2ccco2)c1=NC(=O)c1cccc(OC)c1	7%	3	-16%	?	28µM*	-19%
COc1ccc(/C=N/N=C2/NC(=O)C(CC(=O)NC(C)C)S2)cc1 (centres undefined)	0%	0	5%	-2%	5%	6%
O=C(/C=C/c1ccco1)N1CCN(S(=O)(=O)c2ccc(F)c(F)c2F)CC1	-3%	5	-7%	7%	40µM*	-1%
CN1CCN(c2ncc3nc(-c4cccc(C#N)c4)c(=O)n(C)c3n2)CC1	/	1	/	/	2%	/
CCOC(=O)c1nn(-c2ccccc2C)c(=O)c(C#N)c1C	0%	-23	?	-12%	0%	-17%
CCOc1ccccc1NC(=O)c1nn(C)c2c1CSc1ccccc1-2	-5%	/	?	/	/	11µM*[quencher]
Cc1nc(NC(=O)c2ccc([N+](=O)[O-])cc2Cl)sc1C(=O)N(C)C	?	-4	?	?	40µM*	-18%
SMILES	Tau fibril FP	Coupling enz	Tau ThT inhib	JMJD2E inh	Sfp inh	Tau fluor cs
O=C(CSc1ncnc2nc[nH]c12)c1ccccc1	-1%	5	0%	-4%	16µM*	1%
Cc1ccc(-n2ncc(C(=O)NCc3ccco3)c2C2CCN(C(=O)OC(C)(C)C)CC2)c(C)c1	-2%	/	-6%	/	/	-6%
COc1cc(OC)c(NC(=O)c2noc3c2CSc2ccccc2-3)cc1Cl	10%	/	?	/	/	-8%
COCCNC(=O)CNC(c1ccccc1)c1ccccc1	3%	-4	-12%	5%	45µM*	-12%
NS(=O)(=O)c1ccc(N/N=C/c2ccccc2C(=O)O)c([N+](=O)[O-])c1	9%	6	?	?	-2%	-6%
O=C(CN1CCCc2ccccc21)NCCc1ccc(F)cc1	-8%	4	-14%	?	79µM*	-24%
CC(=O)Oc1cccc(/C=C2\Sc3ccccc3C2=O)c1	-8%	0	10µM*	-15%	-1%	?
Cc1cc(C)c(Cn2c(C(O)c3ccccc3)nc3ccccc32)c(C)c1 (centres undefined)	-4%	/	-14%	/	/	-17%
CN(C)c1ccc(C(=O)c2ccccc2)cc1	3%	3	-13%	-2%	-10%	-12%
S=c1[nH]nc(COc2ccccc2)n1/N=C/C=C/c1ccccc1	-5%	4	?	0%	-13%	-15%
CCOC(=O)c1nnn(CC(=O)N2N=C(c3ccc(Cl)cc3)CC2c2ccc(OC)cc2)c1C(=O)OCC (centres undefined)	-4%	-4	-3%	32µM*	8%	-1%
CC(=O)N1CCN(c2ccc(NC(=O)c3ccc(N4CCCC4)c([N+](=O)[O-])c3)cc2Cl)CC1	-6%	-1	4µM*	11%	-6%	?
Cc1ccc(NCC(O)C(O)C(O)CO)c(N=Nc2ccccc2)c1C (centres undefined)	10%	-4	2.5µM*	-5%	2%	13µM*[quencher]
CCCC(C)c1nnc(NC(=O)CCS(=O)(=O)Cc2ccccc2)s1 (centres undefined)	/	4	/	/	50µM*	/
COc1cccc(Cn2c(=O)c(-c3ccc(Cl)cc3)nc3cncnc32)c1	/	2	/	/	2%	/
Cc1ccc(NC(=S)Nc2ccc(S(=O)(=O)Nc3ncccn3)cc2)cc1Cl	?	0	3%	-6%	2%	?
CCCCc1nc2c(c3c1CC(C)OC3)CN(CCC(C)C)CC2 (centres undefined)	2%[11.6 µM]	-14	-12%[11.5 µM]	/	12%	-9%[11.6 µM]
CN1C(=O)/C(=C/C=C2\SCCN2C)SC1=S	4%	-1	?	-3%	-24%	-15%
